# Bioassay records as filed in PubChem BioAssay.
# APOBEC3G inh: inhibitors of human APOBEC3G DNA deaminase; Q9HC16; recombinant A3G, ssDNA deamination FAM/TAMRA fluorescence; inhibition, % at 20 µM; 0.28% of 330,000 active;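 active = inhibition of at least 40% at 20 µM, with no more than 30% in the related APOBEC3A deaminase screen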
# eIF4H FP inh: inhibitors of RNA binding by human eIF4H. Q15056. eIF4H fluorescence polarization binding assay. inhibition, % at 35 µM. 0.94% of 290,000 active. AID 2012;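 also: calls also rest on retests at 20 µM and on dose response follow-up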
# PHOSPHO1 inh: blocks human PHOSPHO1 phosphatase activity. recombinant PHOSPHO1, absorbance phosphatase assay. inhibition, % at 13.3 µM. 1.1% of 290,000 active. Q8TCT1; in the data active = inhibition above about 60%
# Target sequence (Q8TCT1 whole entry, looked up): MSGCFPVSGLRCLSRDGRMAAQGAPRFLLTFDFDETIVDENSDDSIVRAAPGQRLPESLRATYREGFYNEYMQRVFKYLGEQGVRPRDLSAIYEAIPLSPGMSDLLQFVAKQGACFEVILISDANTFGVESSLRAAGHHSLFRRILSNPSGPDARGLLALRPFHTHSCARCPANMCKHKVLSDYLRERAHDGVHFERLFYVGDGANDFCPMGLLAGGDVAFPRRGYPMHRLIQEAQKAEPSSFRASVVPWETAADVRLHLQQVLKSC
# APOBEC3A inh: human APOBEC3A DNA deaminase inhibition | AID 493011 | 0.41% of 330,000 active | inhibition, % at 20 µM | recombinant A3A, FAM/TAMRA ssDNA deamination fluorescence | P31941;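 active = at least 40% inhibition at 20 µM here, with at most 30% in a related deaminase screen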
# MLLE-PAM2 inh: inhibitors of microRNA-mediated deadenylation, human PABP1 MLLE binding | P11940 | GST-MLLE / FITC-PAM2 fluorescence polarization | inhibition, % at 20 µM | 0.36% of 360,000 active; in the data active = inhibition above about 35%, passing the limit was not always enough
# PABP polyA inh: blocks human PABP binding to poly(A) RNA. calls only at 35 µM. 1% of 290,000 active. fluorescence polarization. P11940;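 also: calls also rest on retests at 20 µM and on dose response follow-up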
# Hits are given with their value; . = inactive; ? = inconclusive; / = no result given; + = active, no number. The list is not random: actives were taken first. Their share in the collection is about 2.6%. Unless noted, no rule for the calls is given here.
SMILES,APOBEC3G inh,eIF4H FP inh,PHOSPHO1 inh,APOBEC3A inh,MLLE-PAM2 inh,PABP polyA inh
CC1(C)CC(=O)C=C(OC(=O)c2ccc(Cl)cc2)C1,.,.,.,.,.,.
CCCCCn1nc(C(=O)OCc2nnc(-c3ccccc3)o2)c2ccccc2c1=O,.,/,/,.,.,/
CCOc1cc(NC(=S)Nc2ccc(Cl)cc2)c(OCC)cc1NC(C)=O,.,.,.,.,.,.
CC(C)(C)c1ccc(C(=O)N/C(=C\c2ccco2)C(=O)O)cc1,.,.,.,.,.,.
Cc1ccc(NC(=O)CCn2c(=O)[nH]c3ccsc3c2=O)cc1C,.,.,.,.,.,.
CSc1ncccc1C(=O)OCC(=O)c1cccs1,.,.,.,.,.,.
CCN1C/C(=C\c2cccc(C)c2)c2nc3ccccc3c(C(=O)O)c2C1,/,?,.,/,/,+
Cc1ccc(-n2c(C)cc(=O)cc2C)c(C)c1,.,.,.,.,.,.
Cc1c(NC(=O)CSCc2ccc(Br)cc2)c(=O)n(-c2ccccc2)n1C,.,+,.,.,.,+
COc1ccc(CCNC(=O)CN2C(=O)NC3(CCOc4ccccc43)C2=O)cc1 (stereo unspecified),.,/,/,.,.,/
COc1ccccc1NC(=O)CC(=O)CSc1nnc(-c2ccc(C)cc2)n1C,.,.,88,.,.,.
O=C(Nc1cccc(S(=O)(=O)NC2=NCCC2)c1)C1CC(=O)N(c2ccc3c(c2)OCCO3)C1 (stereo unspecified),.,.,.,.,.,.
O=C(Nc1ccccc1)N1CCN(c2ccccc2)CC1,/,/,/,/,.,/
Nc1cccnc1Sc1cccc(Cl)c1,.,.,.,.,38,.
COCCn1c(C)cc(C(=O)CSc2ccc3ccccc3n2)c1C,.,62,69,.,.,+
c1ccc2c(c1)ncn2Cc1nnc2sc(-c3ccc4c(c3)OCO4)nn12,.,.,66.7,.,.,.
O=C(Nc1ccccc1N1CCCC1)c1ccc([N+](=O)[O-])cc1Cl,.,.,.,.,.,.
CC(=O)[C@@H]1[C@@H]2C(=O)N(c3ccc(F)c(Cl)c3)C(=O)[C@@H]2C2c3ccccc3C=CN21 (stereo partly specified),.,.,.,.,/,.
CC1(OC(=O)C2CCCC2)C(=O)C=C2C=C(c3ccsc3)N(CCc3ccccn3)C=C2C1=O (stereo unspecified),.,.,.,.,.,+
CCSCc1nnc(SCC(=O)Nc2nccs2)n1CC,.,.,60.0,.,.,.
CCn1c(C)c(C(C)=O)c(N2CCN(c3ccccc3)CC2)nc1=S,.,128,.,.,.,+
CCOCc1nnc(NC(=O)C2CC(=O)N(C3CCCC3)C2)s1 (stereo unspecified),.,.,.,.,.,.
Cc1ccc(C)c(NC(=S)NNC(=O)c2csc(C(C)C)c2)c1,.,13,.,.,39,+
CC(C)Sc1nc(SCC(=O)O)c2c3c(sc2n1)COC(C)(C)C3,.,.,84,.,.,.
CCN(CC)C(=O)CSc1nnc(-c2cc3ccccc3cc2O)n1CC,.,.,62.2,.,.,.
SMILES,APOBEC3G inh,eIF4H FP inh,PHOSPHO1 inh,APOBEC3A inh,MLLE-PAM2 inh,PABP polyA inh
Cc1nc(SCC(=O)c2ccc(F)cc2)n[nH]1,.,.,95,.,.,.
C=CCn1c(SCC(=O)NC2CCCC2)nc2scc(-c3ccco3)c2c1=O,.,71,.,.,.,+
CC(C)Oc1cccc(C(=O)C2CCCN(Cc3cnc(N4CCCC4)s3)C2)c1 (stereo unspecified),.,.,.,.,.,.
CCOc1ccc(-n2c(SC)nc3c(c2=O)SCC3)cc1,.,.,.,.,.,.
CC(C)n1c(=S)[nH]c2ccccc21,.,.,83.7,.,.,.
Cc1cc(-c2cc(-c3ccc(Cl)cc3)nc(N)c2C#N)co1,.,?,.,.,.,+
CCC(C)C(CO)NCCCn1cnc(C(=O)Nc2ccc(C)c(C)c2)n1 (stereo unspecified),/,/,/,/,.,/
CCn1c(/C=C/Nc2ccccc2)[n+](CC)c2ccc(Cl)cc21,.,.,.,.,.,.
CCn1c(SCc2ccc(Cl)c(Cl)c2)nnc1C(C)NC(=O)c1ccc(OC)cc1 (stereo unspecified),.,+,.,.,.,+
COc1ccccc1NC(=O)C(=O)N/N=C/c1cccs1,.,.,.,.,.,.
Cc1ccc(S(=O)(=O)Nc2cc3c4c(c2)CC(=O)N4CCC3)cc1,.,/,/,.,.,/
O=C(OCn1nnc2ccccc2c1=O)c1ccc(N2CCOCC2)c([N+](=O)[O-])c1,.,.,.,.,.,.
Nc1cc2c(cc1[N+](=O)[O-])OCO2,.,.,.,.,.,+
CC(C)(C)n1cc(S(=O)(=O)c2ccccc2)[nH]c1=O,.,+,.,.,.,+
Cc1cc(C)c2nc(N3C(=O)C(O)=C(C(=O)c4ccco4)C3c3ccco3)sc2c1 (stereo unspecified),.,66,.,.,.,.
C#CCSc1nnc(-c2ccc(OC)cc2)o1,.,.,68.6,.,.,.
O=S(=O)(NCCC1CC1(Cl)Cl)c1ccc(Cl)cc1 (stereo unspecified),.,.,.,.,.,.
O=c1[nH]c2ccccc2n1C1=CCNCC1,.,.,.,.,.,.
Cc1ccc(-c2cc(-c3ccc(Cl)cc3)c(C#N)c(N)n2)o1,.,.,72,.,.,.
CSc1ncc(C(=O)O)n1-c1ccc(F)cc1,.,.,.,.,.,.
CC(=O)c1cc2cc(O)ccc2o1,.,.,89,.,.,.
COc1ccc(Nc2nnc(SCc3cc([N+](=O)[O-])cc4c3OCOC4)s2)cc1,.,.,78.5,.,.,.
O=C(CC1Sc2ccccc2NC1=O)OCC(=O)N1CCc2ccccc21 (stereo unspecified),.,.,62,.,.,.
CC(=O)NC(=S)Nc1ccc(NC(=O)COc2ccc(Cl)cc2Cl)cc1,.,.,.,.,.,.
COc1ccc(Cl)cc1NS(=O)(=O)c1cccc(C(=O)N2CC(C)OC(C)C2)c1 (stereo unspecified),.,/,/,.,.,/
SMILES,APOBEC3G inh,eIF4H FP inh,PHOSPHO1 inh,APOBEC3A inh,MLLE-PAM2 inh,PABP polyA inh
CN(C(=O)C1CCCN1S(=O)(=O)c1ccc(Cl)cc1)c1ccccc1 (stereo unspecified),.,/,/,.,.,/
CC(=O)c1c(N2CCCC2)nc(=S)n(-c2ccccc2)c1C,.,.,.,.,.,.
CCCn1c(=C(C#N)C#N)s/c(=C2\C=Cc3ccccc3N2CC)c1=O,/,.,.,/,40.5,.
CCOC(=O)c1sc(=S)n(-c2ccccc2)c1SC,.,.,.,.,.,.
COc1ccc(-n2c(SCC(=O)Nc3ccc4c(c3)OCO4)nc3c(c2=O)SCC3)cc1,.,.,61.0,.,.,.
COCc1c(C(=O)OCC(=O)NCc2ccco2)oc2ccccc12,.,/,/,.,.,/
O=C(/C=C/c1ccco1)NC(=S)Nc1cc(C(F)(F)F)ccc1N1CCOCC1,.,.,.,.,.,+
